From the supplement of paper PMC13380429

Key:
[1] = tested on: Vero E6 infected with SARS-CoV-2; assay: morphology score (similarity to uninfected cells); higher = more like uninfected cells; details: 24 h
[2] = tested on: Vero E6 infected with SARS-CoV-2; assay: SARS-CoV-2 infection rate relative to infected DMSO; higher = more infection, active = 60 or less; details: 24 h

Row | Compound | morphology score [1] | SARS-CoV-2 infection rate [2]
1 | O=C(Nc1cccc(Cl)c1)c1ccccn1 (10 µM) | 0.228 | 106% (inactive)
2 | C=CC(=O)Nc1cccc(Oc2nc(Nc3ccc(N4CCN(C)CC4)cc3)ncc2Cl)c1 (10 µM) | -0.115 | 118% (inactive)
3 | NS(=O)(=O)c1cc(C(=O)O)cc(N2CCCC2)c1Oc1ccccc1 [piretanide] (10 µM) | 0.0293 | 110% (inactive)
4 | O=C(O)c1cc(-c2ccccc2)nc2ccccc12 [cinchophen] (10 µM) | 0.0922 | 104% (inactive)
5 | CC[C@H](c1ccc(O)cc1)[C@@H](CC)c1ccc(O)cc1 [hexestrol] (10 µM) | 0.143 | 102% (inactive)
6 | Cc1cc(-n2c(=O)[nH]c(=O)n(C)c2=O)ccc1Oc1ccc(SC(F)(F)F)cc1 [toltrazuril] (10 µM) | 0.184 | 107% (inactive)
7 | COC(=O)N[C@H](C(=O)N1CCC[C@H]1c1ncc(-c2ccc(-c3ccc(-c4cnc([C@@H]5CCCN5C(=O)[C@@H](NC(=O)OC)C(C)C)[nH]4)cc3)cc2)[nH]1)C(C)C [daclatasvir] (10 µM) | 0.0693 | 90.5% (inactive)
8 | Nc1ncnc2c1ncn2[C@@H]1O[C@H](COP(=O)(O)O)[C@@H](O)[C@H]1O [adenosine-phosphate] (10 µM) | -0.114 | 113% (inactive)
9 | C[C@@H](CN1CC(=O)NC(=O)C1)N1CC(=O)NC(=O)C1 [dexrazoxane] (10 µM) | 0.0659 | 97% (inactive)
10 | O=S(=O)(O)Oc1ccc(C(c2ccc(OS(=O)(=O)O)cc2)c2ccccn2)cc1 [sodium-picosulfate] (10 µM) | 0.154 | 101% (inactive)
11 | CC(C)(C)NCC(O)CSc1nc(-c2ccc(C(N)=O)s2)cs1 (configuration not stated) [arotinolol] (10 µM) | 0.0582 | 106% (inactive)
12 | CNC(=O)N(C)N=O [nitrosodimethylurea] (10 µM) | 0.0639 | 106% (inactive)
13 | CCCCCCCCCCCCCCCC(=O)C(F)(F)F (10 µM) | 0.158 | 97% (inactive)
14 | CC(C)[C@@H](CS(=O)(=O)C(C)C)N1C(=O)[C@@](C)(CC(=O)O)C[C@H](c2cccc(Cl)c2)[C@H]1c1ccc(Cl)cc1 (10 µM) | -0.12 | 114% (inactive)
15 | O=C(/C=C/c1ccc2ccc(C(F)(F)F)cc2n1)c1ccncc1 (10 µM) | 0.389 | 63.5% (inactive)
16 | CCOC(=O)Nc1ccc(NCc2ccc(F)cc2)nc1N [flupirtine] (10 µM) | 0.0326 | 99% (inactive)
17 | CC[C@@H](C)N(C)C(=O)c1cc2ccccc2c(-c2ccccc2Cl)n1 (10 µM) | -0.122 | 111% (inactive)
18 | Cc1nccn1CCC(C(N)=O)(c1ccccc1)c1ccccc1 [imidafenacin] (10 µM) | 0.133 | 93% (inactive)
19 | CN1CC[C@@]2(C)c3cc(O)ccc3N(C)[C@@H]12 [eseroline-(-)] (10 µM) | 0.137 | 97% (inactive)
20 | CCOc1ccc(S(=O)(=O)O)c2cccnc12 [actinoquinol] (10 µM) | 0.0631 | 112% (inactive)
21 | O=C(O)c1ccc(CN2CCC(CN[C@@H]3C[C@H]3c3ccccc3)CC2)cc1 (10 µM) | 0.106 | 98% (inactive)

Row | Compound | morphology score [1] | SARS-CoV-2 infection rate [2]
22 | CCCCC(=O)O[C@]1(C(=O)CO)[C@@H](C)C[C@H]2[C@@H]3CCC4=CC(=O)C=C[C@]4(C)[C@@]3(F)[C@@H](O)C[C@@]21C (10 µM) | -0.0636 | 112% (inactive)
23 | Cc1ccc(C(=O)Nc2ccc(CN3CCN(C)CC3)c(C(F)(F)F)c2)cc1C#Cc1cnc2[nH]ncc2c1 (10 µM) | 0.453 | 98% (inactive)
24 | CCc1ccc(C2=CC(C)(C)Sc3ccc(C#Cc4ccc(C(=O)O)cc4)cc32)cc1 (10 µM) | -0.0119 | 111% (inactive)
25 | Cc1cccc(C)c1NC(=O)CN1CCCCCC1 [pincainide] (10 µM) | 0.00868 | 106% (inactive)
26 | CCCCCCCCCCCCCCCC[N+](C)(C)CCN(Cc1ccc(OC)cc1)c1ncccn1 [thonzonium] (10 µM) | -0.372 | 122% (inactive)
27 | CC(=O)[C@H]1CC[C@H]2[C@@H]3CC[C@H]4C[C@H](O)CC[C@]4(C)[C@H]3CC[C@]12C [allopregnanolone] (10 µM) | 0.0997 | 103% (inactive)
28 | CN/C(=N\c1ccc(C2=NNC(=O)CC2C)cc1)NC#N (configuration not stated) [siguazodan] (10 µM) | 0.0721 | 109% (inactive)
29 | CO[C@H]1/C=C/O[C@@]2(C)Oc3c(C)c(O)c4c(O)c(cc(O)c4c3C2=O)NC(=O)/C(C)=C\C=C\[C@H](C)[C@H](O)[C@@H](C)[C@@H](O)[C@@H](C)[C@H](OC(C)=O)[C@@H]1C [rifamycin-sv] (10 µM) | 0.117 | 94.2% (inactive)
30 | CC(=O)NC[C@H]1CN(c2ccc(-c3ccc(CNCc4cnn[nH]4)cc3)c(F)c2)C(=O)O1 [radezolid] (10 µM) | 0.0332 | 110% (inactive)
31 | COc1ccc(NS(=O)(=O)c2ccc(N)cc2)nn1 [sulfamethoxypyridazine] (10 µM) | 0.0793 | 110% (inactive)
32 | CCOC(=O)Nc1ccc2c(c1)N(C(=O)CN(CC)CC)c1ccccc1CC2 (10 µM) | 0.0358 | 101% (inactive)
33 | O=C1C2CCN(CC2)C1(CO)CO (10 µM) | 0.273 | 83.5% (inactive)
34 | CC1=C(CCC(=O)O)c2cc3[nH]c(cc4nc(cc5[nH]c(cc1n2)c(C)c5C(C)O)C(C)=C4C(C)O)c(C)c3CCC(=O)O (configuration not stated) [hematoporphyrin] (10 µM) | -0.184 | 116% (inactive)
35 | O=C(O)CCCCC(CCSCc1ccccc1)SCc1ccccc1 (configuration not stated) (10 µM) | 0.195 | 104% (inactive)
36 | Nc1nc(N)c2nc(-c3cccc(O)c3)cnc2n1 (10 µM) | 0.242 | 101% (inactive)
37 | COc1ccc(CCN2CCN(CCCc3ccccc3)CC2)cc1OC [cutamesine] (10 µM) | -0.0482 | 106% (inactive)
38 | Brc1c(Br)c(Br)c2[nH]nnc2c1Br [4,5,6,7-tetrabromobenzotriazole] (10 µM) | -0.0654 | 106% (inactive)
39 | C[C@H]1O[C@H](O[C@H]2[C@H](O)[C@@H](O)[C@@H](O[C@H]3[C@H](O)[C@@H](O)C(O)O[C@@H]3CO)O[C@@H]2CO)[C@H](O)[C@@H](O)[C@@H]1N[C@H]1C=C(CO)[C@@H](O)[C@H](O)[C@H]1O (some centres not stated) [acarbose] (10 µM) | 0.085 | 100% (inactive)
40 | O=C(O[C@@H]1Cc2c(O)cc(O)cc2O[C@@H]1c1ccc(O)c(O)c1)c1cc(O)c(O)c(O)c1 [epicatechin-gallate-(-)] (10 µM) | 0.106 | 100% (inactive)
41 | Nc1nc(O)c2[nH]nnc2n1 [azaguanine-8] (0.833333 µM) | 0.322 | 51.5% (active)
42 | O=C(O)CCC(=O)OC[C@@H](NC(=O)C(Cl)Cl)[C@H](O)c1ccc([N+](=O)[O-])cc1 [chloramphenicol-sodium-succinate] (10 µM) | 0.049 | 108% (inactive)

Row | Compound | morphology score [1] | SARS-CoV-2 infection rate [2]
43 | C[N+]1(C)CCC(OC(=O)C(O)(c2ccccc2)C2CCCC2)C1 (configuration not stated) [glycopyrrolate] (10 µM) | 0.122 | 107% (inactive)
44 | CC(C)(C)c1ccc(C(=O)Nc2cn3cc(-n4ccnc4)ccc3n2)cc1 (10 µM) | -0.0468 | 100% (inactive)
45 | Cc1cc(O)c2c(c1)C(=O)c1cccc(O)c1C2=O [chrysophanic-acid] (10 µM) | -0.0993 | 110% (inactive)
46 | CN1CC[C@@H]2CN3CCc4cccc(c43)[C@@H]2C1 (10 µM) | -0.0541 | 108% (inactive)
47 | c1ccc2nc(N3CCNCC3)ccc2c1 [quipazine] (10 µM) | 0.118 | 104% (inactive)
48 | CC(C(=O)O)c1ccc2c(c1)CC(=O)c1ccccc1S2 (configuration not stated) [zaltoprofen] (10 µM) | 0.241 | 104% (inactive)
49 | CCCCCCc1ccc(O)cc1O.Nc1c2ccccc2nc2ccccc12 [acrisorcin] (0.833333 µM) | 0.293 | 97% (inactive)
50 | CC(C)COC(=O)c1ccc(N)cc1 [isobutamben] (10 µM) | 0.0167 | 106% (inactive)
51 | Cc1ncc(CSSCc2cnc(C)c(O)c2CO)c(CO)c1O [pyritinol] (10 µM) | 0.0152 | 100% (inactive)
52 | C[C@H]1COc2c(C3(N)CC3)c(F)cc3c(=O)c(C(=O)O)cn1c23 [pazufloxacin] (10 µM) | 0.202 | 103% (inactive)
53 | O=C(/C=C\n1cnc(-c2cc(C(F)(F)F)cc(C(F)(F)F)c2)n1)NNc1cnccn1 [selinexor] (10 µM) | -0.235 | 106% (inactive)
54 | CC1=C(C(=O)O)N2C(=O)[C@@H](NC(=O)[C@H](N)c3ccc(O)cc3)[C@H]2SC1 [cefadroxil] (10 µM) | -0.016 | 108% (inactive)
55 | OC[C@H]1OC(O)[C@H](O)[C@@H](O)[C@@H]1O (some centres not stated) [dextrose] (10 µM) | -0.00495 | 110% (inactive)
56 | O=C(C[S+]([O-])C(c1ccccc1)c1ccccc1)NO (configuration not stated) [adrafinil] (10 µM) | 0.2 | 100% (inactive)
57 | Oc1cccc(O)c1 [resorcinol] (10 µM) | 0.0503 | 110% (inactive)
58 | CN(C)c1ccc(-c2nc3c(N4CCN(CC(=O)Nc5nccs5)CC4)c(Cl)cnc3[nH]2)cc1 (10 µM) | 0.47 | 74.5% (inactive)
59 | CCCCCCCCc1ccc(-c2ccc(C(=O)O)cc2)cc1 (10 µM) | -0.0106 | 96% (inactive)
60 | Clc1ccccc1CNC[C@H]1CC[C@H](CNCc2ccccc2Cl)CC1 (10 µM) | 0.523 | 49% (active)
61 | CCC(=O)N1CCOc2c(cc(-c3ccc(OC)c(OC)c3)cc2OC[C@H]2CCCN(C)C2)C1 (0.833333 µM) | -0.0814 | 98.5% (inactive)
